Reference: the supplement of paper PMC6555819

Legend:
Assay in all cases: PBM binding z-score (relative to random genomic background probes); higher = stronger binding; sequences stand for … in GC…GCGATTGACAGCGTAGAATGAAGG
[1] = tested on: FXR:RXRa (NR concentration 270 nM, RXRa partner concentration 90 nM)
Summary of the method: (§1)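 Binding z-scores were set against random background probes. The data came from custom Agilent 4×180K protein-binding microarrays carrying double-stranded probes with 34-nt variable regions, incubated 1 h with ligand-free nuclear receptor dimers. Partner-specific antibodies detected binding, and scanned fluorescence was regression-normalized.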

[2] = tested on: LXRa:RXRa (NR concentration 270 nM, RXRa partner concentration 90 nM)
Summary of the method: as §1

[3] = tested on: LXRa homodimer (NR concentration 270 nM)
Summary of the method: as §1

[4] = tested on: LXRb:RXRa (NR concentration 270 nM, RXRa partner concentration 90 nM)
Summary of the method: as §1

[5] = tested on: LXRb homodimer (NR concentration 270 nM)
Summary of the method: as §1

[6] = tested on: PPARa:RXRa (NR concentration 270 nM, RXRa partner concentration 90 nM)
Summary of the method: as §1

[7] = tested on: PPARg:RXRa (NR concentration 180 nM, RXRa partner concentration 90 nM)
Summary of the method: as §1

[8] = tested on: PPARg:RXRa 270nM:90nM, anti-RXR (NR concentration 270 nM, RXRa partner concentration 90 nM)
Summary of the method: as §1

[9] = tested on: PPARg:RXRa 30nM:10nM, anti-RXR (NR concentration 30 nM, RXRa partner concentration 10 nM)
Summary of the method: as §1

[10] = tested on: PPARg:RXRa 90nM:30nM, anti-RXR (NR concentration 90 nM, RXRa partner concentration 30 nM)
Summary of the method: as §1

[11] = tested on: PPARg:RXRa DBDmut IVT, anti-RXR (DBD mutation: RXRa K156A/R161A, NR concentration 270 nM, RXRa partner concentration 90 nM)
Summary of the method: as §1

[12] = tested on: PPARg:RXRa IVT, anti-PPARg (NR concentration 270 nM, RXRa partner concentration 90 nM)
Summary of the method: as §1

[13] = tested on: PPARg DBDmut:RXRa IVT, anti-PPARg (DBD mutation: PPARg1 K132A/R137A, NR concentration 270 nM, RXRa partner concentration 90 nM)
Summary of the method: as §1

[14] = tested on: PPARg DBDmut IVT, anti-PPARg (DBD mutation: PPARg1 K132A/R137A, NR concentration 270 nM)
Summary of the method: as §1

[15] = tested on: PPARg homodimer (NR concentration 180 nM)
Summary of the method: as §1

[16] = tested on: PXR:RXRa (NR concentration 270 nM, RXRa partner concentration 90 nM)
Summary of the method: as §1

[17] = tested on: PXR homodimer (NR concentration 270 nM)
Summary of the method: as §1

[18] = tested on: RARa:RXR (NR concentration 270 nM, RXRa partner concentration 90 nM)
Summary of the method: as §1

[19] = tested on: RARa homodimer (NR concentration 270 nM)
Summary of the method: as §1

[20] = tested on: RARb:RXRa (NR concentration 270 nM, RXRa partner concentration 90 nM)
Summary of the method: as §1

Row | Sequence | PBM binding z-score [1] | PBM binding z-score [2] | PBM binding z-score [3] | PBM binding z-score [4] | PBM binding z-score [5] | PBM binding z-score [6] | PBM binding z-score [7] | PBM binding z-score [8] | PBM binding z-score [9] | PBM binding z-score [10] | PBM binding z-score [11] | PBM binding z-score [12] | PBM binding z-score [13] | PBM binding z-score [14] | PBM binding z-score [15] | PBM binding z-score [16] | PBM binding z-score [17] | PBM binding z-score [18] | PBM binding z-score [19] | PBM binding z-score [20]
1 | GCGACTGGGGCACAGCAGGTTACCATAAGGTTGG | 0.178 | 0.265 | -0.715 | -0.0951 | -1.1 | 0.996 | 1.75 | 1.45 | -0.344 | 0.859 | 5.07 | 4.28 | -0.331 | -0.666 | 0.354 | 0.113 | -0.29 | 0.435 | -0.475 | 0.997
2 | GTACCAAGGAGAATAGGTCGTTGATGAGTAGGCG | -0.287 | -0.0565 | -0.284 | -0.316 | -0.56 | 0.108 | 0.546 | 0.112 | -0.237 | -0.0411 | -0.462 | -0.173 | -1.64 | -0.217 | 0.315 | 0.103 | -0.146 | 0.0615 | 0.574 | 0.136
3 | CCGACTGGGGCAAAAGGTTACCATAAGCCAGCCC | 0.815 | 3.36 | -0.19 | 1.86 | -1.26 | 3.28 | 4.13 | 5.64 | 3.64 | 5.79 | 3.77 | 4.07 | -0.978 | -1.25 | 1.06 | 1.68 | -0.41 | 2.83 | 0.0331 | 2.8
4 | CGTCCAATGTCATAGGAGGTCAGTGAAGACAGAT | 3.22 | 4.74 | 1.21 | 2.36 | 0.0659 | 2.66 | 0.938 | 0.958 | 0.0922 | 0.565 | 0.186 | 1.95 | 0.476 | 0.254 | 1.72 | 3.91 | 0.941 | 2.69 | 0.765 | 2.9
5 | ACTAGTTGGTCAGCTGAGGTCGCACACAATTCGG | 1.01 | 0.732 | 0.139 | 1.1 | 0.147 | 1.49 | 0.497 | 0.445 | -0.204 | 0.316 | 1.03 | 1.57 | 0.582 | 0.333 | 0.559 | 3.02 | 0.134 | 1.79 | -0.0842 | 1.91
6 | ACTATTAGTTGACTTAGGGCAAACGATACGACGC | 0.00537 | 0.0216 | 0.165 | 0.185 | 0.529 | 0.325 | 1.17 | 0.319 | 0.276 | 0.322 | 0.0351 | 0.568 | 1.39 | 1.52 | 0.392 | 0.274 | 0.0698 | 0.533 | 0.0866 | 0.712
7 | CCTATTAGTTGACCATAAGGCCAACCGAAGCTCG | 0.949 | 0.37 | 0.825 | 0.782 | 0.89 | 0.392 | 0.405 | 0.45 | 0.0484 | 0.551 | 0.55 | 0.487 | 0.478 | 0.312 | 1.95 | 0.947 | 1.1 | 0.845 | 1.87 | 1.34
8 | TTACCAAGGTGAGCTGAGGTCGGTGATCCAACTC | 0.603 | 0.222 | -0.197 | 0.0956 | -1.13 | 1.07 | 0.209 | 0.517 | -0.0845 | 0.37 | 0.759 | 1.6 | -0.343 | -0.369 | -0.703 | 2.47 | -0.308 | 1.19 | -0.395 | 1.52
9 | CTCGGAAGGTCGGTTGAGGTGAGTATACGGATAA | 2.43 | 0.338 | -0.673 | 0.113 | -0.399 | 1.01 | -0.0465 | -0.0669 | -0.473 | -0.159 | -0.598 | 0.491 | -0.365 | -0.461 | 0.527 | 1.84 | -0.347 | 0.849 | -0.2 | 1.89
10 | GCTCGGAGGACAAGGTCAGCGCTTTGTCCGTAGA | 2.42 | 2.15 | -0.539 | 1.88 | -0.677 | 2.94 | 0.785 | 2.1 | -0.477 | 0.958 | 0.29 | 1.07 | -1.37 | -1.53 | 1.12 | 2.18 | -0.34 | 2.68 | -0.859 | 3.88
11 | CGAACTAGGTCAGAACAGGCCAGTGAAGGATGAT | 1.1 | 0.652 | -0.282 | 0.231 | -0.675 | 3.02 | 4.88 | 4.38 | 1.91 | 3.5 | 6.91 | 7.16 | 0.994 | -0.348 | 1.63 | 0.505 | -0.233 | 1.18 | -0.387 | 2.97
12 | TCATATAGGTAAAGGTAAAAGTCGAACGATATGA | 0.715 | 1.06 | -0.299 | 0.926 | -0.151 | 2.1 | 2.75 | 3.46 | 4.13 | 3.8 | 3.98 | 3.36 | 1.85 | 1.27 | 0.454 | 0.53 | 0.308 | 0.709 | 1.3 | 0.845
13 | CGTTCAAGGTCAGCAGGTCAGTGAAAGCGACGTG | 6.5 | 4.34 | 0.93 | 3.38 | 0.134 | 5.37 | 5.07 | 5.47 | 1.95 | 4.09 | 3.85 | 4.34 | 0.78 | 0.144 | 2.98 | 4.06 | 1.14 | 5.42 | 1.55 | 5.54
